Source: PubChem BioAssay AID651819 (National Center for Advancing Translational Sciences (NCATS), 2012)
“And” between values parts separate entries of the source, which are not always exact repeats. Equal entries are not always repeated. In all, about 360,000 compounds went through this assay and about 1,100 (0.31%) were called active. This is one part of a sample in which actives are shown more often than they occur. Values without a mark were called inactive. Cut-off read from the data, not from the text of the source: active = activity change below about -30%; inactive = the rest.

test system: cytosolic chaperonin (CCT/TRiC complex); experiment: High-Throughput Screening for Modulators of Cytosolic Chaperonin Activity; settings: purified chaperonin ATPase assay, HTRF ADP detection, 30 min; stronger effect = lower value
In short: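 Nucleotide hydrolysis assay: TRiC at 20–40 nM final (set by batch activity) with 10 uM ATP, 30 min at 37 °C, in presence of 76 uM compound. Detection by competitive ADP HTRF, 30 min ambient.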
% is set by controls: 0 for no effect and ±100 for the full control effect.

**Q.** Which activity change does the source give for `CC(C)c1cccc(-c2csc(C(O)c3ccccc3)n2)c1` (stereo not given) here?
**A.** -0.363%

**Q.** Which activity change does the source give for `Cc1ccc(CN2C(=O)CCC2C(=O)NCCCN2CCCCC2C)cc1` (stereo not given) here?
**A.** 0.0456%

**Q.** Which activity change does the source give for `COC(=O)c1ccc(Nc2ncnc3sccc23)cc1` here?
**A.** -2.64%

**Q.** Which activity change does the source give for `COc1ccc(S(=O)(=O)N2CCOC2CNC(=O)C(=O)NCc2ccncc2)cc1OC` (stereo not given) here?
**A.** 0.662%

**Q.** `NC1=NC(c2ccc([N+](=O)[O-])cc2)N(c2ccc(F)cc2)C(N)=N1` (stereo not given) was tested. Which activity change did it give?
**A.** 1.53%

**Q.** For `COC(=O)C[C@H]1C[C@@H]2c3cc(N(C)C)ccc3O[C@@H]2[C@H](CO)O1`, which activity change is on record?
**A.** -1.3%

**Q.** Which activity change does the source give for `O=C(CCCCCn1c(=S)[nH]c2cc3c(cc2c1=O)OCO3)N1CCN(c2ccc(F)cc2)CC1` here?
**A.** -31.7% (active)

**Q.** For `COc1ccc(CCNC(=O)CS(=O)(=O)Cc2nc(-c3ccc(C)cc3)oc2C)cc1OC`, which activity change is on record?
**A.** -1.25%

**Q.** With `O=C(NCc1ccccc1)C(=O)NCC1OCCN1S(=O)(=O)c1ccc(Br)cc1` (stereo not given) as the compound, how does the activity change read?
**A.** -1.3%

**Q.** With `COC(=O)c1ccc(COc2cc([N+](=O)[O-])cc3cccnc23)cc1` as the compound, how does the activity change read?
**A.** -0.442%

**Q.** With `O=C(c1ccc(Cl)cc1)n1cnc2ccccc21` as the compound, how does the activity change read?
**A.** -0.842%

**Q.** `O=S1(=O)CC(N2CCN(c3ccccn3)CC2)CN1Cc1ccc(F)cc1` (stereo not given) was tested. Which activity change did it give?
**A.** -0.743%

**Q.** With `C/C(CC(=O)Nc1cccc(C(F)(F)F)c1)=N\NC(=O)C(=O)NCC(C)C` as the compound, how does the activity change read?
**A.** -0.0398%

**Q.** For `Cc1cc(=O)oc2ccc(OCC(=O)O)cc12`, which activity change is on record?
**A.** -57.7% (active)

**Q.** For `CCOC1CS(=O)(=O)CC1OCC` (stereo not given), which activity change is on record?
**A.** 0.485%

**Q.** Which activity change does the source give for `CC(Cc1cccs1)N(Cc1ccc(Cl)cc1)C(=O)c1ccncc1` (stereo not given) here?
**A.** 1.98%

**Q.** Which activity change does the source give for `CSc1nc2ccccc2cc1/C=C(\C#N)c1ccc(Cl)cc1Cl` here?
**A.** 2.8%

**Q.** How did the activity change turn out when `COc1cccc(NC(=O)CSc2nnc(C3CCCCC3)n2N)c1` was run?
**A.** -45.1% (active)

**Q.** Which activity change does the source give for `COc1cc2nc(CN(C)Cc3ccc(F)cc3)[nH]c(=O)c2cc1OC` here?
**A.** -1.05%

**Q.** How did the activity change turn out when `CCOc1c2ccc(C(=O)NC3CCCc4ccccc43)cc2nn1CC` (stereo not given) was run?
**A.** -6.07%

**Q.** For `O=C(Cc1ccccn1)c1ccc(O)cc1O`, which activity change is on record?
**A.** -0.381%

**Q.** How did the activity change turn out when `CCN(CC)CCCN=C(N)N` was run?
**A.** -0.0838%

**Q.** With `CSCCC(=O)N1CCCC(CNC(=O)c2ccccc2Cl)C1` (stereo not given) as the compound, how does the activity change read?
**A.** -0.386%

**Q.** For `S=c1nccc(-c2cc(Cl)sc2Cl)[nH]1`, which activity change is on record?
**A.** -49.1% (active)

**Q.** `CCc1nc2sc3c(Cl)ncnc3c2c2c1CCCC2` was tested. Which activity change did it give?
**A.** -2.15%

**Q.** With `CCOC(=O)[C@@H]1[C@H]2COc3ccc(Br)cc3[C@H]2N2C(=O)N(c3ccc(Cl)cc3)C(=O)[C@@]12C` as the compound, how does the activity change read?
**A.** -1.17%

**Q.** With `COc1ccc(-n2nc3c(c2NC(=O)c2ccc(N4C(=O)CCC4=O)cc2)CSC3)cc1` as the compound, how does the activity change read?
**A.** -0.865%

**Q.** How did the activity change turn out when `CC(=O)c1cc2c(cc1NC(=O)Cn1nc(-c3ccc(F)cc3)ccc1=O)OCO2` was run?
**A.** -31.8% (active)

**Q.** How did the activity change turn out when `O=C1N[C@H](Cc2ccccc2)C(=O)N[C@H]1Cc1cn(S(=O)(=O)c2ccccc2)c2ccccc12` was run?
**A.** -2.61%

**Q.** With `O=C1CS(=O)CN1c1ccc(Oc2ccccc2)cc1` (stereo not given) as the compound, how does the activity change read?
**A.** -3.89%

**Q.** For `CN1CCN(CC#CCC2(O)c3ccccc3-c3ccccc32)CC1`, which activity change is on record?
**A.** -0.316%

**Q.** With `Cn1nc([N+](=O)[O-])nc1Sc1ccc(C(C)(C)C)cc1` as the compound, how does the activity change read?
**A.** -4.31%

**Q.** Which activity change does the source give for `O=C(Cn1c[n+](CC(=O)c2ccc([N+](=O)[O-])cc2)cn1)c1ccc([N+](=O)[O-])cc1` here?
**A.** 1.85% and -0.852%

**Q.** `C[C@H]1Cn2cnc(C(=O)N[C@H](C)c3ccccc3)c2C(=O)N1` was tested. Which activity change did it give?
**A.** -0.974%

**Q.** `C=CCNc1nc(N)c([N+](=O)[O-])c(NC2CCCCC2)n1` was tested. Which activity change did it give?
**A.** -43.9% (active)

**Q.** With `COC(=O)c1ccccc1NC(=O)CSc1ccccn1` as the compound, how does the activity change read?
**A.** -2.39%

**Q.** For `Cc1cccc(-n2c(SCC(=O)Nc3cccc(S(=O)(=O)NC4=NCCCCC4)c3)nc3ccccc3c2=O)c1C`, which activity change is on record?
**A.** -6.85%

**Q.** For `Cc1ccc(C)c(OCCC(=O)OCC(=O)c2ccc3c(c2)NC(=O)CO3)c1`, which activity change is on record?
**A.** -8.24%

**Q.** Which activity change does the source give for `O=C(Nc1cccnc1Oc1ncnc2cc(Cl)ccc12)c1ccc(F)cc1` here?
**A.** 1.03%

**Q.** `Nc1nonc1-n1nnc(C(=O)N/N=C/c2cc(Br)ccc2O)c1CSC1=NCCS1` was tested. Which activity change did it give?
**A.** 1.21%

**Q.** `CCCN(C(=O)COC(=O)CNS(=O)(=O)c1ccc(NC(C)=O)cc1)C1CCS(=O)(=O)C1` (stereo not given) was tested. Which activity change did it give?
**A.** -0.677%

**Q.** With `CCCc1nc2c(C)cc(-c3nc4ccccc4n3C)cc2n1Cc1ccc(-c2ccccc2C(=O)O)cc1` as the compound, how does the activity change read?
**A.** -0.702%

**Q.** Which activity change does the source give for `CCOC(=O)CSc1ncc(-c2cccc(Cl)c2)cn1` here?
**A.** -0.564%

**Q.** For `Cc1nc2nc3c(cn2n1)C(=O)CC(c1ccccc1)C3` (stereo not given), which activity change is on record?
**A.** -0.882%

**Q.** Which activity change does the source give for `Cc1noc(C)c1S(=O)(=O)N1CCCC(C(=O)Nc2nccs2)C1` (stereo not given) here?
**A.** -0.498%

**Q.** How did the activity change turn out when `CC(C)N1C(=O)C2C(C(=O)NC3CCCCC3)C3C=CC2(O3)C1C(=O)NC1CCCC1` (stereo not given) was run?
**A.** -2.56%

**Q.** Which activity change does the source give for `CN1CCN(c2cc3c(cc2F)c(=O)c(C(=O)O)cn3CCF)CC1` here?
**A.** -35.1% (active)

**Q.** `COc1ccc(N2C(=O)CCC(C(=O)N(C)C3CCCCC3)C2c2ccc(OC)c(OC)c2)cc1` (stereo not given) was tested. Which activity change did it give?
**A.** -0.957%

**Q.** How did the activity change turn out when `Cc1n[nH]c(=O)n1-c1ccc(Oc2ccccc2)cc1` was run?
**A.** -105% (active)

**Q.** How did the activity change turn out when `COc1ccc(NC(=O)C(=O)NCC(=O)Nc2cccc(C(F)(F)F)c2)cc1` was run?
**A.** -44.8% (active)

**Q.** `CCOC(=O)CSc1ccccn1` was tested. Which activity change did it give?
**A.** -41% (active)

**Q.** For `Cc1cc(OC(=O)c2ccc(OC(C)C)cc2)c([N+](=O)[O-])c(=O)[nH]1`, which activity change is on record?
**A.** -0.062%

**Q.** `COc1ccc(-c2csc(NC(=O)c3ccc(N4C(=O)CCC4=O)cc3)n2)cc1OC` was tested. Which activity change did it give?
**A.** -39.6% (active)

**Q.** How did the activity change turn out when `COc1ccc(C2=NOC3(CC(=O)N(c4ccc(Cl)cc4)C3=O)C2)c(OC)c1` (stereo not given) was run?
**A.** 1.68%

**Q.** Which activity change does the source give for `CN(C(=O)c1cccc(OC2CCN(S(=O)(=O)N(C)C)CC2)c1)C1CCOC1` (stereo not given) here?
**A.** -4.71%
